# Assay outcomes (PubChem BioAssay)
# Compounds with a hit are over-represented: about 5.2% of the library has one in this group of screens.
# CendR NRP1 mod: modulators of CendR peptide binding to NRP-1, primary screen, biochemical, fluorescence polarization, uHTS. Neuropilin-1 (Homo sapiens), O14786. FAM-RPARPAR peptide binding to NRP-1. inhibition, % at 25 µM. hit rate 0.85% among 360,000;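 active = inhibition or corrected inhibition above about 18%, plus a signal ratio from 0.5 to 1.5, limit read from the data, passing the limit was not always enough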
# PfM18AAP inh: PfM18AAP inhibitors, malaria aminopeptidase, primary screen, biochemical, QFRET, recombinant enzyme. inhibition, % at 7.35 µM. hit rate 1.2% among 290,000. H-Glu-NHMec fluorogenic cleavage. AID 1822, 2009. M18 aspartyl aminopeptidase (Plasmodium falciparum 3D7);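 active = inhibition above the campaign mean inhibition over all tested compounds plus 3 SD, cut at about 28% in these data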;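 note: 0% = plate median of test compound wells and 100% = 2 mM ZnCl2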
# A3A deaminase: APOBEC3A ssDNA deaminase inhibitors, primary screen, selectivity assay for APOBEC3G inhibitor project, biochemical, FAM/TAMRA oligo cleavage fluorescence | recombinant A3A, FAM/TAMRA ssDNA deamination fluorescence | inhibition, % at 20 µM | hit rate 0.41% among 330,000 | AID 493011, 2011;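 active = at least 40% inhibition at 20 µM here, with at most 30% in a related deaminase screen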;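 note: plate controls were A3A with DMSO for no effect and wells lacking A3A enzyme for full effect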
# Yeast superoxide: reduction of superoxide in aged yeast, primary screen, HTS; AID 2690, 2010; S. cerevisiae aged cells, superoxide DHE fluorescence; stronger effect = lower value; hit rate 0.18% among 330,000; superoxide response (% of plate mean), % at 10 µM;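 active = superoxide response under a set limit, about three screen SD below normal, cut at about 65% in these data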;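 note: yeast aged for seven days with compound at 30 °C before DHE staining; 100% = average MFI of all compound-treated wells on the plate with controls excluded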
# ALR inh: inhibitors of human ALR sulfhydryl oxidase, primary screen, biochemical, H2O2 detection, HRP-luminol luminescence, single point; FAD-linked sulfhydryl oxidase ALR (Homo sapiens), P55789; purified ALR, DTT oxidation; inhibition, % (no concentration beside the values); hit rate 3.8% among 290,000; AID 485317, 2010;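 active = mean replicate inhibition above about 79%, with every replicate also reaching it, limit read from the data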
# APOBEC3G inh: APOBEC3G DNA deaminase inhibitors, primary screen, biochemical, fluorescence, single-stranded DNA substrate, uHTS | recombinant A3G, ssDNA deamination FAM/TAMRA fluorescence | inhibition, % at 20 µM | hit rate 0.28% among 330,000;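 active = inhibition of at least 40% at 20 µM, with no more than 30% in the related APOBEC3A deaminase screen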;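 note: plate controls were DMSO wells with A3G for no effect and wells lacking A3G enzyme for full effect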
# Numbers without * were called inactive; i = inactive; / = no result given.
SMILES,CendR NRP1 mod,PfM18AAP inh,A3A deaminase,Yeast superoxide,ALR inh,APOBEC3G inh
COC(=O)c1cccc(NC(=O)CN2CCN(c3ccc(OC)cc3)CC2)c1,-2,10,1,108,88*,-3
CS(=O)(=O)N(CC(=O)NCCSC1CCCCC1)c1cccc(F)c1,-4,0,4,96,-17,-2
O=C(CN1C(=O)NC2(CCCc3ccccc32)C1=O)NCc1ccco1 (stereo not drawn),5,-9,-11,101,-6,-6
CC(C)(C)NC(=O)CSc1nc2ccc(Nc3nc(N4CCOCC4)nc(N4CCOCC4)n3)cc2s1,-1,-2,4,94,99*,2
CCn1c2ccccc2c2cc(NC(=O)CSc3nccc(=O)[nH]3)ccc21,-22,12,-7,89,98*,-5
CCN(CC)S(=O)(=O)c1cccc(-c2cn3cc(C)ccc3n2)c1,0,-9,-6,93,61,-8
CC(C)(C)OC(=O)N[C@@H](Cc1ccccc1)C(=O)N1CCC(C(=O)O)CC1,0,1,-2,122,-1,-3
O=C(O)c1ccccc1C(=O)NNc1cccc(Cl)n1,5,45*,-1,85,-3,-4
C=CCNC(=O)CSc1nc2sc3c(c2c(=O)n1CCC)CCC3,2,-4,-1,105,-12,-9
Cc1ccccc1C(=O)NC(=S)N(C)C1CCCCC1,9,8,-4,99,8,-3
CC(C)C[C@H](NC(=O)c1nc[nH]c1C(=O)N[C@@H](CCCCN)C(=O)OC(C)(C)C)C(=O)OC(C)(C)C,-4,/,-4,85,-2,-9
Cc1cc(S(=O)(=O)NC2CCCCC2)ccc1OCC(=O)N1CCOCC1,27*,-8,-7,126,-2,-5
COCc1ccc(C(=O)Nc2ccccc2C(=O)NCc2cccnc2)cc1,-2,1,-2,104,8,-11
O=C(c1cn2ccccc2n1)N1CCCC(Nc2ccc(F)c(F)c2)C1 (stereo not drawn),6,-4,-2,103,2,-4
COCCNC(=O)c1ccc(N2CCCCC2)c(NS(=O)(=O)c2ccc(C)cc2)c1,-3,-4,-4,88,10,-6
Cc1ccc(S(=O)(=O)N2CCOCC2)cc1NCC(=O)Nc1ccc(OC(F)(F)F)cc1,20*,/,14,96,24,2
Cc1ccc(OCC(=O)Nc2cccc(S(=O)(=O)NC3=NCCCCC3)c2)cc1C,5,-15,2,94,-1,-7
COc1cccc(C(=O)Nc2ccccc2C(=O)N2CCCC2)c1,3,-3,1,100,13,0
COC(=O)CCSCC(=O)Nc1ccc(C)c(S(=O)(=O)N2CCCCC2)c1,-6,6,5,86,99*,1
COc1cccc2cc(-c3csc(CCn4nc(C)cc4C)n3)c(=O)oc12,-3,5,-3,96,98*,-7
CCN(CC)c1ccc(/C=N/N=C(N)N)c(O)c1,-63,29*,-4,99,76*,-8
Cc1cc(=O)[nH]c(Nc2ccc(Cl)cc2)n1,22*,0,-7,116,/,-8
O=C(C1CCCO1)N1CCc2ccccc21 (stereo not drawn),56*,-5,1,107,-13,-6
C=CCn1c(N)cc(=O)nc1SCC(=O)N(c1ccccc1)c1ccccc1,-8,4,2,99,5,2
CSc1nc(NCCCN(C)C)c2c3c(sc2n1)CN(C)CC3,/,29*,36,90,-19,1
SMILES,CendR NRP1 mod,PfM18AAP inh,A3A deaminase,Yeast superoxide,ALR inh,APOBEC3G inh
Cc1cs/c(=N\N=C\c2ccccc2)n1Cc1ccco1,-9,-2,/,96,84*,/
O=c1[nH]c(CN2CCN(S(=O)(=O)c3ccc4ccccc4c3)CC2)nc2ccccc12,-7,5,1,100,0,-7
CN(C)c1ccc(/C=C2/NC(=O)NC2=O)cc1,-6,4,-1,94,99*,-3
O=C(ONc1ccc(N=NC(=O)c2ccccc2O)cc1)c1ccccc1,-3,12,2,88,98*,-2
COc1ccc(CNc2ccccn2)c(O)c1,9,-4,-7,/,/,-7
CCO[C@@H]1OC(C(=O)NCc2ccccc2)=C[C@H](c2ccc(Br)cc2)[C@H]1CCCO,24*,2,-5,104,-1,-11
O=C(Cc1cccc2ccccc12)Nc1ccc(O)cc1C(=O)O,-16,3,1,102,97*,-1
CN(C)CCN1CCN(C2CN(Cc3ccc([N+](=O)[O-])cc3)S(=O)(=O)C2)CC1 (stereo not drawn),22*,/,/,/,/,/
CCN(CC)S(=O)(=O)c1ccc(N=NC2=C(O)CCCC2=O)cc1,26*,25,-3,106,-12,-2
CS(=O)(=O)N1CCC(C(=O)NCCC2=CCCCC2)CC1,-4,5,-3,113,2,-5
CCCS(=O)(=O)N1CCCC(C(=O)NCCCN(C)c2ccccc2)C1 (stereo not drawn),7,1,0,83,82*,0
Cc1ccc(S(=O)(=O)N2C(c3ccc(Cl)c(Cl)c3)CC=C(C(=O)O)C2c2ccc(Cl)cc2)cc1 (stereo not drawn),-41,/,/,/,/,/
COc1ccc(NC(=O)CSCc2cc(=O)n3nc(C4CC4)sc3n2)cc1,8,-2,-2,87,41,-7
N#C/C(=C\c1cccnc1)c1nc2c(s1)CCCC2,5,0,-1,103,98*,-1
COc1ccccc1NC(=O)CSc1nc(O)c(Cc2ccccc2)c(=O)[nH]1,-15,6,-6,88,88*,-9
Cc1ccc(-c2nc3ncccn3c2NC(=O)C2CC2)cc1,6,-12,-1,95,1,-5
CC(C)c1ccc(Oc2cccc(C(=O)/C(C#N)=C/N(C)C)c2)cc1,0,14,-4,104,98*,-3
COc1cc(/C=C2\SC(=Nc3ccc(O)cc3)NC2=O)cc(OC)c1OC,/,-17,1,98,-30,-1
COCCC(=O)N(Cc1ccc2c(c1)OCO2)C(C(=O)NC1CCCCC1)c1ccncc1 (stereo not drawn),6,30*,-2,90,-9,-1
O=C(c1cccc(S(=O)(=O)N2CCCCC2)c1)N1CCc2ccccc21,32*,0,1,101,-8,-3
Cc1ccc(NC(=O)COc2ccc(N3CC(C(N)=O)CC3=O)cc2)c(C)c1 (stereo not drawn),5,-6,0,100,-4,-9
O=C(C1CCN(S(=O)(=O)c2cccs2)CC1)N1CCCCC1,1,4,-6,88,0,-7
